Data as given in PubChem BioAssay (NCI).
Several values for one entry are separate records, joined by “and”; a condition that tells them apart may be missing. Equal values may be shown once. About 79,000 compounds went through this panel and 15% of them were active in at least one assay; those are over-represented in the sample as a whole. Values without a mark were called inactive. Activity calls are given as the source filed them. No stated cut-off is given here; in the data, active means growth inhibition above about 70%; inactive means the rest.

What was measured:
[1] = NCI Yeast Anticancer Drug Screen. Data for the rad50 strain (AID 155);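 further: 0% = growth of vehicle-only cultures of the same strain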; conditions: S. cerevisiae rad50 strain growth inhibition, stronger effect = higher value
Procedure, shortened: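 Inhibition values express reduced yeast growth in compound-treated cultures relative to vehicle-treated controls.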

[2] = NCI Yeast Anticancer Drug Screen. Data for the sgs1 mgt1 strain (AID 161);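 further: 0% = growth of cultures given vehicle only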; conditions: S. cerevisiae sgs1 mgt1 strain, stronger effect = higher value
Procedure, shortened: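 Mutant yeast exposed to compound; growth scored against vehicle-only wells.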

[3] = NCI Yeast Anticancer Drug Screen. Data for the cln2 rad14 strain (AID 165);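 further: 0% = growth equal to vehicle treated cultures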; conditions: S. cerevisiae cln2 rad14 strain, stronger effect = higher value
Procedure, shortened: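 Growth of compound-exposed yeast (cln2 rad14 genotype) measured and expressed as inhibition relative to vehicle.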

[4] = NCI Yeast Anticancer Drug Screen. Data for the bub3 strain (AID 167); conditions: S. cerevisiae bub3 mutant strain, stronger effect = higher value
Procedure, shortened: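 Steps: expose the mutant yeast strain to compound; grow alongside vehicle-treated cultures; measure growth; express inhibition against the vehicle cultures.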

[5] = NCI Yeast Anticancer Drug Screen. Data for the mlh1 rad18 strain (AID 175); conditions: S. cerevisiae mlh1 rad18 strain growth inhibition, stronger effect = higher value
Procedure, shortened: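 In this whole-cell yeast screen, a strain with altered DNA damage repair is challenged with compound, and its growth is measured against matched vehicle-treated controls.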

[6] = NCI Yeast Anticancer Drug Screen. Data for the mec2-1 strain (AID 157); conditions: S. cerevisiae mec2-1 strain, stronger effect = higher value
Procedure, shortened: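 Test agents were screened against the mec2-1 yeast strain, with defined DNA repair or cell cycle alteration. Growth was scored as inhibition against vehicle-only controls.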

[7] = at 5.0 µM (retest, dose inferred, filed as 0.5)
[8] = at 50.0 µM (retest, dose inferred, filed as 5.0)

| SMILES | growth inhibition [1, 7] | growth inhibition [1, 8] | growth inhibition ([1]; at 50.0 µM) | growth inhibition [2, 7] | growth inhibition [2, 8] | growth inhibition ([2]; at 50.0 µM) | growth inhibition [3, 7] | growth inhibition [3, 8] | growth inhibition ([3]; at 50.0 µM) | growth inhibition [4, 7] | growth inhibition [4, 8] | growth inhibition ([4]; at 50.0 µM) | growth inhibition [5, 7] | growth inhibition [5, 8] | growth inhibition ([5]; at 50.0 µM) | growth inhibition [6, 7] | growth inhibition [6, 8] | growth inhibition ([6]; at 50.0 µM) |
| --- | --- | --- | --- | --- | --- | --- | --- | --- | --- | --- | --- | --- | --- | --- | --- | --- | --- | --- |
| CC(C)(C)NC(=S)N/N=C/c1ccccc1O | 48% | 66% | 89% (active) | 40% | 88% (active) | 92.5% (active) | 24% | 59% | 87.2% (active) | 36% | 78% (active) | 88.2% (active) | 48% | 96% (active) | 91% (active) | – | – | – |
| Cc1ccc(-c2ccccc2)n1-c1cc(Cl)ccc1O | – | – | – | -1% | 99% (active) | 99.2% (active) | 8% | 99% (active) | 97.9% (active) | 0% | 99% (active) | 99% (active) | 10% | 99% (active) | 99.1% (active) | 4% | 99% (active) | 99.2% (active) |
| c1ccc([P+](C[P+](c2ccccc2)(c2ccccc2)c2ccccc2)(c2ccccc2)c2ccccc2)cc1 | 98% (active) | 99% (active) | 47.4% | 98% (active) | 99% (active) | 58.4% | 97% (active) | 99% (active) | 99.4% (active) | 98% (active) | 99% (active) | 99.7% (active) | 98% (active) | 99% (active) | 99.5% (active) | – | – | – |
| O=CC(O)C(O)C(O)C(O)C(O)CO (stereo not given) | – | – | -13.5% and 36% and -23.8% | – | – | -8.85% and -1.5% and -6.45% | – | – | -56.4% and -44.2% and -19.8% | – | – | 7.5% and 25.1% and -0.4% | – | – | -12.4% and 19.2% and 4.25% | – | – | -1.55% and -10.8% and -7.35% |
| c1ccc(OCCCOc2ccccc2)cc1 | – | – | – | 4% | 3% | 13% | 3% | -9% | -5.75% | 7% | 25% | 10.3% | 2% | -1% | 61.9% | -1% | -4% | 10.8% |
| Nc1ccc(C(=O)NN2C(=O)C(Cl)C2c2cc(Br)cc(Br)c2O)cc1 (stereo not given) | -3% | 64% | 96.2% (active) | -3% | 91% (active) | 93.7% (active) | -20% | 76% (active) | 89% (active) | 10% | 54% | 98.2% (active) | 5% | 85% (active) | 94.7% (active) | – | – | – |
| [Cl][Co][Cl].[NH-]CC[N-]CC[N-]CC[NH-] | – | – | 29.6% and -6.2% and 5.8% | – | – | 13.9% and 16.4% and 32.5% | – | – | 28.4% and 16.1% and 18.5% | – | – | 14.1% and 19.4% and 25.4% | – | – | 6.35% and 12.3% and 47% | – | – | 16.8% and -10.4% and 22.6% |
| O=C(c1ccccc1)C1C(=O)c2ccccc2C1=O | – | – | -10.2% and -25.2% and 23.2% | – | – | -5.1% and 12.2% and 24.1% | – | – | -20.8% and 17.2% and 17.1% | – | – | -10.4% and -2.95% and 19.4% | – | – | -7.6% and -26.1% and 18.5% | – | – | 1.1% and -21.3% and 20% |
| CC1C2CCC3C4CC=C5CC(N(C)C)CCC5(C)C4CCC32CN1C (stereo not given) | – | – | -9.65% and 13.9% and -0.1% | – | – | -8% and 7.6% and -3.15% | – | – | 7.25% and 0.15% and 30.5% | – | – | -6.35% and 18.9% and 33.6% | – | – | 9.35% and 23.6% and -7.35% | – | – | -3.8% and 1% and -6.15% |
| C[N+](C)(C)CCCCCCCCCCC(=O)N/N=C/c1ccc([N+](=O)[O-])o1 | – | – | – | 6% | 18% | 48.9% | 2% | 2% | 32.3% | 0% | -3% | -3.85% | 9% | 15% | 64.6% | 2% | 7% | 4.35% |
| Cc1ccnc(N)c1 | – | – | -10.2% and -13.3% and 9.05% | – | – | 2.2% and -19.4% and -6.3% | – | – | -34.4% and -28.6% and -33.6% | – | – | 0.95% and 7.15% and -8.9% | – | – | 1.35% and 16.1% and 1.85% | – | – | -3.4% and -17.8% and 11.4% |
| CCCCCCCCCCCCCCC[C@@H](O)C[N+](C)(C)CCO | 28% | 98% (active) | 90.5% (active) | – | – | – | 42% | 98% (active) | 88.5% (active) | 69% | 98% (active) | 87.1% (active) | 57% | 98% (active) | 92.3% (active) | 91% (active) | 99% (active) | 92.8% (active) |
| CCCC/C(=C\c1cc(Cl)c(O)c(Cl)c1)C(=O)O | 4% | 79% (active) | 59.5% | 2% | 82% (active) | 71.8% (active) | -5% | 76% (active) | 72.4% (active) | 1% | 79% (active) | 56% | -16% | 85% (active) | 87.5% (active) | – | – | – |
